Results filed as inconclusive are left out. A call without a number means that no potency is given here. A number with no mark means an inactive call. Active and inactive are the calls of the source. The call rests on the fitted dose curve; in most records, active means well fitted curve in the direction sought with a large enough effect; inconclusive means small, poorly fitted or top-dose-only effect, or another doubt; inactive means no such curve, though single readings can be large; an effect the other way counts as inactive or inconclusive.
Assay: Primary qHTS for inhibitors of nuclear receptor binding SET domain protein 2 (NSD2) in an isogenic RCH-ACV NSD2 p.E1099K mutant (9B) (AID 1645876)
Settings: RCH-ACV NSD2 E1099K (9B) viability, CellTiter-Glo, 72 h; series mostly up to 44.9 µM
Further: nearly all actives have a fitted effect of over 70% in size.
Potency means the concentration at half of the fitted maximal effect.

Compound | Potency | activity change, negative = viability loss
O=C(O)/C=C/c1ccc(O)c(O[C@@H]2O[C@H](CO)[C@@H](O)[C@H](O)[C@H]2O)c1 | inactive | 
C=C1CC2C(C)(CCC(=O)O)C(C(C)(C)O)CCC2(C)C2C(=O)OC(C)(C(=O)OC)C(=O)C12C (stereo not given) | inactive | 
C[C@@H]1C(=O)O[C@H]2C[C@]34[C@H]5C[C@@H](C(C)(C)C)[C@]36[C@@H](OC(=O)[C@H]6O)O[C@]4(C(=O)O5)[C@]21O | inactive | 
COC(=O)C12C(=O)C(C)=C(O)C1(C)C(C)=CC1C3(CO)CCC(O)C(C)(C)C3CCC12C (stereo not given) | inactive | 
CC1(C(=O)O)CCCC2(C)C3=CCC4CC3(CCC12)CC4CO (stereo not given) | inactive | 
C=C1CCC2C(C)(C(=O)O)CCCC2(C)C1CCC(C)CC(=O)O (stereo not given) | inactive | 
CC(=O)O[C@@H]1[C@@H](CO)O[C@@](CO)(O[C@H]2O[C@H](COC(=O)/C=C/c3ccccc3)[C@@H](O)[C@H](O)[C@H]2O)[C@H]1O | inactive | 
CC1OC(OC2C(CO)OC(OCC3OC(OC(=O)C45CCC(C)(C)CC4C4=CCC6C7(C)CCC(OC8OC(CO)C(O)C(OC9OC(CO)C(O)C(O)C9O)C8O)C(C)(C)C7CCC6(C)C4(C)CC5)C(O)C(O)C3O)C(O)C2O)C(O)C(O)C1OC1OC(CO)C(O)C(O)C1O (stereo not given) |  | -0.174% [at 9.23 µM]
C/C(=C\CCC(C)CCO)C(=O)O[C@@H]1[C@@H](O)[C@H](OC2OC=C(C(=O)O)C3CCC(C)(O)C23)O[C@H](CO)[C@H]1O (stereo not given in full) | inactive | 
COc1ccc(CC2C(=O)NC(C)C(=O)N(C)C3Cc4ccc(cc4)Oc4cc(ccc4OC4OC(CO)C(O)C(O)C4O)CC(C(=O)NC(C)C(=O)NC(C)C(=O)N2C)N(C)C3=O)cc1 (stereo not given) | 0.0138 µM (active) | 
C=C1CC[C@@H]2[C@](C)(CO[C@@H]3O[C@H](CO)[C@@H](O)[C@H](O)[C@H]3O)[C@H](O)CC[C@@]2(C)[C@@H]1C/C=C1/C(=O)OC[C@H]1O | inactive | 
CC(C)CC1NC(=O)C2CC3(O)c4ccccc4NC3N2C1=O (stereo not given) | inactive | 
CC(C)C[C@H](CC(=O)NO)C(=O)N[C@@H](Cc1ccc2ccccc2c1)C(=O)N[C@@H](C)C(=O)NCCN | inactive | 

Assay: Primary qHTS for inhibitors of nuclear receptor binding SET domain protein 2 (NSD2) in an RCH-ACV wild type WT cells (2C) (AID 1645877)
Settings: RCH-ACV (leukaemia line) NSD2 WT (2C) viability, CellTiter-Glo, 72 h; series mostly up to 44.9 µM

Compound | Potency | activity change, negative = cell killing | outcome
C=C[C@@]12COC(=O)C(=C)C1[C@@H](O)[C@H](C(=C)C(=O)OC)[C@@H](OC(=O)C(=C)CO)C2 (stereo not given in full) | 7.09 µM (active) |  | 
C[C@@H]1O[C@@H](O[C@H]2[C@@H](OC(=O)[C@]34CCC(C)(C)CC3C3=CCC5[C@@]6(C)C[C@H](O)[C@H](O[C@@H]7O[C@H](C(=O)O)[C@@H](O)[C@H](O)[C@H]7O)[C@@](C)(C(=O)O)C6CC[C@@]5(C)[C@]3(C)CC4)OC[C@H](O)[C@@H]2O)[C@H](O)[C@H](O)[C@H]1O[C@@H]1OC[C@@H](O)[C@H](O)[C@H]1O (stereo not given in full) |  | -16.7% [at 9.23 µM] | 
CC1=CC(=O)CC(C)(C)[C@@]1(O)CC[C@@H](C)O[C@@H]1O[C@H](CO)[C@@H](O)[C@H](O)[C@H]1O | inactive |  | 
COC(=O)CCc1cc2ccoc2c(OC)c1O[C@@H]1O[C@H](CO)[C@@H](O)[C@H](O)[C@H]1O | inactive |  | 
C=C[C@H]1[C@H](O[C@@H]2O[C@H](CO)[C@@H](O)[C@H](O)[C@H]2O)OC=C(C(=O)OC)[C@H]1CC(=O)O | inactive |  | 
C=CC1(C)C=C2CCC3C(C)(C)C(O[C@@H]4O[C@@H](CO)[C@H](O)[C@H]4O)CCC3(C)C2CC1O[C@@H]1O[C@H](C)[C@H](O)[C@H](O)[C@H]1O (stereo not given in full) | inactive |  | 
CC(=O)C1=CCC2C3CCC4CC(O[C@@H]5O[C@H](CO)[C@@H](O[C@@H]6O[C@@H](C)[C@H](O)[C@@H](O)[C@H]6O)[C@H](O)[C@H]5O[C@@H]5O[C@H](CO)[C@@H](O)[C@H](O)[C@H]5O)CCC4(C)C3CCC12C (stereo not given in full) | inactive |  | 
C=C1C[C@@]23CCC4[C@@](C)(CCC[C@@]4(C)C(=O)OC)C2CC[C@@H]1C3 (stereo not given in full) | inactive |  | 
C=C(C(=O)O)[C@H]1C[C@]2(C)[C@@H](O)CC[C@]23O[C@H]1C[C@@H]3C | inactive |  | 
CC(=O)O[C@H]1C[C@@](O)(C(C)C)C2[C@@H](OC(=O)c3ccc(O)cc3)C[C@@]3(C)O[C@H]3C[C@]21C (stereo not given in full) | inactive |  | 
C[C@H](N)C(=O)N[C@@H](Cc1ccc(O)cc1)C(=O)N1CCC[C@H]1C(=O)NCC(=O)N[C@@H](CCCCN)C(=O)N[C@@H](Cc1ccccc1)C(N)=O |  |  | inactive [at 9.23 µM]
CCn1cc(NC(=S)Nc2cc(Cl)ccc2OC)c(C(N)=O)n1 | inactive |  | 

Reference: PubChem BioAssay (NCATS)
